Coupling enz – inhibits coupling enzyme system, counter-screen for aldolase hits; coupling enzyme system counterscreen, AmpLite Red fluorescence; activity change, negative = inhibition, % at 58.2 µM, hits read low; 290,000 tested, 0.67% active; in the data active = activity change below about -30%
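Activity here indicates interference with the coupling reaction, not aldolase inhibition. Compounds at 57.5 uM final met coupling enzymes for 10 min at RT; substrate and AmpLite Red detection followed, with a 525/598 nm fluorescence read after 20 min.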
NPSR antag – neuropeptide S receptor (human) antagonism, cAMP; CHO-NPSR cells, cAMP TR-FRET, antagonist mode; Potency, µM (series often up to 38.3 µM), without a hit: at the top dose activity change, negative = inhibition, most hits filed as inhibitors; 220,000 tested, 1% active; AID 1461; active = well fitted curve in the direction sought with a large enough effect; inconclusive = small, poorly fitted or top-dose-only effect, or another doubt; inactive = no such curve, though single readings can be large; an effect the other way counts as inactive or inconclusive; note: potency is the fitted concentration of half-maximal effect; nearly all actives have a fitted effect of over 50% in size
ALDH1A1 inh – inhibitors of human aldehyde dehydrogenase 1A1; P00352; Purified ALDH1A1, NADH fluorescence, propionaldehyde substrate; Potency, µM (top dose mostly 75.3 µM), for the others: at the highest dose activity, negative = inhibition, usual class: inhibitors; 220,000 tested, 7.3% active; AID 1030;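 note: potency is the fitted concentration of half-maximal effect; plate controls were no enzyme wells and a reference inhibitor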
Target sequence (P00352 whole entry, looked up): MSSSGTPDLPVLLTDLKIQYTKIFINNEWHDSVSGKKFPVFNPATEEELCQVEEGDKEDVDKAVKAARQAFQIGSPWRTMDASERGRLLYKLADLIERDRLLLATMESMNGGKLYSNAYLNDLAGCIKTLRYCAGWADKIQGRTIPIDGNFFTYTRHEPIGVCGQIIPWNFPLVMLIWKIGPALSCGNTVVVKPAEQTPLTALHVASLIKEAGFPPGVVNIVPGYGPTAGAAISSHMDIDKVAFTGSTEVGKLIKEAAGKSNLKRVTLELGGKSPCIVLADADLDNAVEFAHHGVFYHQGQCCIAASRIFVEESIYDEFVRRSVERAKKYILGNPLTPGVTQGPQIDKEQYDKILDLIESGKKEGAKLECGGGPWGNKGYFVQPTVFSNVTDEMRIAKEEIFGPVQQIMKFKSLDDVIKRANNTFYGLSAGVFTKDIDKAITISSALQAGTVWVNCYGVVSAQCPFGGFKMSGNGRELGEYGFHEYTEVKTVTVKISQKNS
JMJD2E inh – JMJD2E (human) inhibition. B2RXH2. JMJD2E catalytic domain, FDH-coupled NADH fluorescence (FDH is formaldehyde dehydrogenase). Potency, µM (highest dose often 57.1 µM), inactives show top-dose activity change, negative = inhibition, actives largely listed as inhibitors. AID 2147. 230,000 tested, 1.6% active;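 note: potency is the fitted concentration of half-maximal effect; 0% = wells with enzyme and -100% = buffer wells without enzyme; nearly all actives have a fitted effect of over 50% in size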
GoLoco inh red – inhibitors of human Gai1-RGS12 GoLoco interaction (red fluorophore); Gai1:RGS12 GoLoco peptide FP, rhodamine, 10 min; Potency, µM (highest dose often 61.6 µM), inactives show at the highest dose activity, negative = inhibition, actives largely listed as inhibitors; 230,000 tested, 0.44% active; AID 880; active = well fitted inhibition curve with a large enough effect, not every such curve was filed as active; inactive = no such curve, though single readings can be large or run the other way; note: potency is the fitted concentration of half-maximal effect; nearly all actives have a fitted effect of over 30% in size
Sfp inh – Sfp phosphopantetheinyl transferase inhibition; Biochemical Sfp PPTase activity, qHTS; Potency, µM, for the others: largest response in the series, negative = inhibition, hits mostly inhibitors; 310,000 tested, 3.5% active; active = well fitted curve in the direction sought with a large enough effect; inconclusive = small, poorly fitted or top-dose-only effect, or another doubt; inactive = no such curve, though single readings can be large; an effect the other way counts as inactive or inconclusive;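 note: the enzyme is Sfp with the accession as filed and its product quenches rhodamine fluorescence; potency is the fitted concentration of half-maximal effect; 0% = enzyme reaction without inhibitor and -100% = no enzyme wells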
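Step 1, compound plus 15 nM Sfp-PPTase, 15 min, room temperature. Step 2, add rhodamine-CoA (5 uM) and BHQ-2-YbbR (12.5 uM). Step 3, read 525/598 nm fluorescence at 0 and 30 min.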
* = called active by the depositor; ? = inconclusive; / = no result shown; [ ] = remark or other dose. Shown are actives, neighbours in structure and some others; about 8.5% of the full set was active somewhere. Unless noted, calls come from the whole dose curve; as a rule, active = well fitted inhibition curve with a large enough effect (not every such curve was filed as active); inconclusive = small, poorly fitted or top-dose-only effect, or another doubt; inactive = no such curve, though single readings can be large or run the other way. Unless noted, % is set by controls: 0 for no effect and ±100 for the full control effect.

SMILES | Coupling enz | NPSR antag | ALDH1A1 inh | JMJD2E inh | GoLoco inh red | Sfp inh
CCN(Cc1ccncc1)C(=O)CC1C(=O)NCCN1Cc1ccc(F)c(F)c1 (configuration not stated) | -22.8 | 6.1% | ? | ? | -20.8% | 79.4µM*
Cc1c(OCC(=O)NCCCN2CCOCC2)ccc2c1oc(=O)c1ccccc12 | / | / | / | / | / | 10.1%
Cc1ccc(-n2c(C)cc(C3N=C(N)Nc4nc5ccccc5n43)c2C)c(C)c1 (configuration not stated) | 0.4 | 10µM* | 12.6µM* | -5.2% | 3.4% | ?
O=C(CN1CCN(c2ccc(O)cc2)CC1)N1CCc2ccccc21 | -7.1 | / | / | / | / | 39.8µM*
COc1cccc(NC(=O)c2ccc(-n3cnnn3)cc2)c1 | -1.5 | / | / | / | / | 14.6%
CCN(Cc1ccccc1)S(=O)(=O)c1ccc(C(=O)N(CCCN(C)C)c2nc3ccc(F)cc3s2)cc1 | / | / | / | / | / | 89.1µM*
C#CCN1C(=O)S/C(=C\c2ccc(-c3ccc(Cl)c(C(=O)O)c3)o2)C1=O | 8.9 | / | / | / | / | -8.8%
O=c1[nH]nc(Cc2ncc(C(F)(F)F)cc2Cl)c2ccccc12 | 1.8 | / | / | / | / | 12.3%
COc1ccccc1NC1=C(NC(C)=O)C(=O)c2ccccc2C1=O | -55.6* | -36.9% | ? | 25.1µM* | -8.9% | -96.9%
O=C1C=C(NCc2ccncc2)CC(c2ccccc2)C1 (configuration not stated) | 2.1 | -3.5%[46.1 µM] | -10.9% | -1.1% | 4.6% | 6.5%
O=c1cc(NCc2ccc3c(c2)OCO3)[nH]c(=O)n1-c1ccc(Cl)cc1 | 5.2 | -15.4%[46.1 µM] | -7.4% | -1.2% | -9.8% | 13.9%
COC(=O)C1CN(C(=O)COc2ccc(C)c(C)c2)c2ccccc2O1 (configuration not stated) | -5.1 | / | / | / | / | 3.6%
O=C1OCC2OC(O)C(O)C(O)C2OC(=O)c2cc(O)c(O)c(O)c2-c2c(O)c(O)c3oc(=O)c4c(c(O)c(O)c5oc(=O)c2c3c54)-c2c1cc(O)c(O)c2O (configuration not stated) | -14.6 | 9.5% | / | 0.562µM* | -45.4% | 3.55µM*
CSc1cnn(Cc2ccccc2)c(=O)c1SCc1ccccc1 | -4.0 | ? | ? | -1.1% | -3.3% | 3.16µM*
O=C(c1cccs1)N1N=C(c2ccccc2)CC1c1ccccc1 (configuration not stated) | -0.5 | ? | -15.1% | ? | 6.6% | 39.8µM*
Cc1cnc(CNc2ccnc(-c3ccoc3)n2)cn1 | 4.5 | / | 0.2% | / | -11.8% | ?
COc1ccc(N2C(=O)CC(NCCNc3ccc([N+](=O)[O-])cn3)C2=O)cc1 (configuration not stated) | -0.2 | 12.2% | 1.78µM* | -8.7% | -3.2% | -10.5%
CCOc1ccc(-n2c(C)c(C(C)=O)c(C(C)=O)c2C)cc1 | 0.0 | 4.6%[46.1 µM] | 22.4µM* | 1.6% | 0.9% | 14.9%
Cc1ccc(C(=O)NC(=S)Nc2ccccc2N2CCCC2)cc1[N+](=O)[O-] | -9.0 | -38.4% | 20µM* | 12.3% | 6.7% | 17.8µM*
COc1ccc(OCC(=O)N2CCN(c3cccc(Cl)c3)CC2)cc1 | 1.7 | -12.8%[46.1 µM] | 5.8% | 6.6% | 0.5% | 6.0%
C=CCn1c(SCC(=O)NCCCC)nc2scc(-c3ccco3)c2c1=O | 1.4 | -11.8%[46.1 µM] | 20µM* | -14.1% | 6.5% | 20µM*
CCCc1cc(=O)oc2cc(OCC(=O)N3CCC(C(N)=O)CC3)ccc12 | -1.8 | / | / | / | / | 4.7%
CCOC(=O)c1cc(C)nc(SC)c1C#N | 3.6 | 0.2% | 39.8µM* | ? | 10.7% | 79.4µM*
COc1ccc(CCN2C(=O)C(O)=C(C(=O)c3ccco3)C2c2cccs2)cc1OC (configuration not stated) | 12.6 | 23.4%[46.1 µM] | 7.94µM* | 4.1% | -5.7% | -4.0%
COc1cc(OC)c(OC)cc1CN1CCN(c2ccc(F)cc2)CC1 | 0.6 | 5.6% | / | ? | -2.0% | 0.3%
SMILES | Coupling enz | NPSR antag | ALDH1A1 inh | JMJD2E inh | GoLoco inh red | Sfp inh
COC(=O)/C=C1/SC(=NC(=O)c2cccc([N+](=O)[O-])c2)NC1=O | / | / | / | / | / | -21.2%
Nc1c(Cl)ncnc1N/N=C/c1ccnc2ccccc12 | -6.2 | -4.1% | 1.4% | -5.0% | 5.1% | 35.5µM*
COc1ccc(OC)c(Nc2nc(N)c([N+](=O)[O-])c(N3CCOCC3)n2)c1 | -5.3 | / | / | / | / | -2.2%
O=C(c1cc([N+](=O)[O-])ccc1N1CCCCC1)N1CCCC1 | 3.0 | 10.2% | 28.2µM* | 0.7% | 1.1% | 7.6%
O=C1C=C(O)c2c(O)cccc2C1=O | 1.8 | -11.6% | / | 6.31µM* | -0.7% | ?
CCN(CC(=O)Nc1cc(Cl)ccc1C)C(=O)COc1cccc2c1OC(C)(C)C2 | -2.4 | / | / | / | / | 6.0%
CCc1cc2c(SCC(=O)Nc3cc(C)on3)ncnc2s1 | -1.3 | -31.6% | 11.5% | -7.1% | 9.5% | 4.9%
CCCn1nc(C(=O)Nc2cccc(C(=O)OC)c2)c2ccccc2c1=O | 2.6 | ? | 4.47µM* | 2.0% | 8.5% | 0.1%
Cc1nc2cc3nc(C)sc3cc2s1 | -6.6 | 7.6%[46.1 µM] | 1.78µM* | -7.0% | -15.9% | 39.8µM*
Cc1ccc(C(C)C)cc1S(=O)(=O)NC1CC(C)(C)NC(C)(C)C1 | 1.2 | / | / | / | / | 4.8%
C(=C\c1ccco1)/C1=NN(c2ccccc2)C(c2ccco2)C1 (configuration not stated) | -1.5 | -34.5% | ? | ? | 45.8% | 28.2µM*
O=C(C1=C(O)C(=O)N(c2ncccn2)C1c1cccc(Cl)c1)c1ccco1 (configuration not stated) | -6.2 | 3.9%[46.1 µM] | 17.8µM* | ? | 48.4% | 56.2µM*
COc1ccc(Cn2c(CCC(=O)NCCC(C)C)nc3ncccc3c2=O)cc1 | 2.2 | / | / | / | / | 11.3%
CCc1nnc(NC(=O)C2CCN(c3cnccn3)CC2)s1 | 0.9 | -9.3%[7.67 µM] | ? | -27.0% | 1.8% | -2.6%
CCN(CC)S(=O)(=O)c1ccc(NC(=S)Nc2ccccc2)cc1 | -0.2 | / | / | / | / | -5.2%
Cc1ccccc1/C=N/NC(=O)Cn1cnc([N+](=O)[O-])n1 | -3.0 | -19.7%[46.1 µM] | 7.9% | -2.4% | 4.9% | 2.0%
COc1cccc(C(=O)NNS(=O)(=O)c2ccc(C)cc2)c1 | 1.6 | / | / | / | / | 18.1%
O=C(c1cccc(NS(=O)(=O)c2cccc(C(F)(F)F)c2)c1)N1CCOCC1 | 3.7 | / | / | / | / | -5.0%
N#Cc1c(-c2ccccc2)nc(SCc2nc(N)nc(N3CCCCC3)n2)[nH]c1=O | 1.3 | 6.31µM* | -4.5% | 6.2% | 19.1% | 13.5%

Screens deposited in PubChem BioAssay by National Center for Advancing Translational Sciences (NCATS).
